# Target: ScBbc1
# Assay: SPOT peptide array binding signal intensity (averaged, normalized) (arbitrary units (background-subtracted, floor 0; scale differs between SH3 domains)); higher = stronger binding of the SH3 domain to the peptide
# Procedure: (§1)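 GST-tagged SH3 domains from S. cerevisiae (Sc), A. gossypii (Ag), C. albicans (Ca) and S. pombe (Sp) were incubated at 10 ug/ml overnight at 4 C on cellulose SPOT membranes carrying 292 synthetic 15-mer peptides mined from the S. cerevisiae proteome (cysteines replaced by serines). Binding was detected with anti-GST antibody, HRP secondary and chemiluminescence, quantified with Genespotter, and reported as normalized spot intensities averaged over biological replicates.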
row,Binder,SPOT peptide array binding signal intensity
1,NRPAIRIPSLKKPAL,9.25

# Target: ScBem1-D1
# Assay: as above
# Procedure: as §1
row,Binder,SPOT peptide array binding signal intensity
1,NRPAIRIPSLKKPAL,19

# Target: ScBzz1-D1
# Assay: as above
# Procedure: as §1
row,Binder,SPOT peptide array binding signal intensity
1,NRPAIRIPSLKKPAL,31.5

# Target: ScBzz1-D2
# Assay: as above
# Procedure: as §1
row,Binder,SPOT peptide array binding signal intensity
1,NRPAIRIPSLKKPAL,12.5

# Target: ScCyk3
# Assay: as above
# Procedure: as §1
row,Binder,SPOT peptide array binding signal intensity
1,NRPAIRIPSLKKPAL,20

# Target: ScFus1
# Assay: as above
# Procedure: as §1
row,Binder,SPOT peptide array binding signal intensity
1,NRPAIRIPSLKKPAL,243

# Target: ScHof1
# Assay: as above
# Procedure: as §1
row,Binder,SPOT peptide array binding signal intensity
1,NRPAIRIPSLKKPAL,≤ 0

# Target: ScHse1
# Assay: as above
# Procedure: as §1
row,Binder,SPOT peptide array binding signal intensity
1,NRPAIRIPSLKKPAL,2200

# Target: ScLsb1
# Assay: as above
# Procedure: as §1
row,Binder,SPOT peptide array binding signal intensity
1,NRPAIRIPSLKKPAL,118

# Target: ScLsb2
# Assay: as above
# Procedure: as §1
row,Binder,SPOT peptide array binding signal intensity
1,NRPAIRIPSLKKPAL,12.5

# Target: ScLsb3
# Assay: as above
# Procedure: as §1
row,Binder,SPOT peptide array binding signal intensity
1,NRPAIRIPSLKKPAL,40

# Target: ScLsb4
# Assay: as above
# Procedure: as §1
row,Binder,SPOT peptide array binding signal intensity
1,NRPAIRIPSLKKPAL,10

# Target: ScMyo3
# Assay: as above
# Procedure: as §1
row,Binder,SPOT peptide array binding signal intensity
1,NRPAIRIPSLKKPAL,1

# Target: ScMyo5
# Assay: as above
# Procedure: as §1
row,Binder,SPOT peptide array binding signal intensity
1,NRPAIRIPSLKKPAL,≤ 0

# Target: ScNbp2
# Assay: as above
# Procedure: as §1
row,Binder,SPOT peptide array binding signal intensity
1,NRPAIRIPSLKKPAL,169

# Target: ScPex13
# Assay: as above
# Procedure: as §1
row,Binder,SPOT peptide array binding signal intensity
1,NRPAIRIPSLKKPAL,23.8

# Target: ScRvs167
# Assay: as above
# Procedure: as §1
row,Binder,SPOT peptide array binding signal intensity
1,NRPAIRIPSLKKPAL,39.8

# Target: ScSho1
# Assay: as above
# Procedure: as §1
row,Binder,SPOT peptide array binding signal intensity
1,NRPAIRIPSLKKPAL,412

# Target: ScSla1-D1-D2
# Assay: as above
# Procedure: as §1
row,Binder,SPOT peptide array binding signal intensity
1,NRPAIRIPSLKKPAL,167

# Target: ScSla1-D3
# Assay: as above
# Procedure: as §1
row,Binder,SPOT peptide array binding signal intensity
1,NRPAIRIPSLKKPAL,4

# Target: SpAbp1-D1
# Assay: as above
# Procedure: as §1
row,Binder,SPOT peptide array binding signal intensity
1,NRPAIRIPSLKKPAL,135

# Target: SpBbc1
# Assay: as above
# Procedure: as §1
row,Binder,SPOT peptide array binding signal intensity
1,NRPAIRIPSLKKPAL,3.75

# Target: SpBzz1-D1
# Assay: as above
# Procedure: as §1
row,Binder,SPOT peptide array binding signal intensity
1,NRPAIRIPSLKKPAL,92

# Target: SpBzz1-D2
# Assay: as above
# Procedure: as §1
row,Binder,SPOT peptide array binding signal intensity
1,NRPAIRIPSLKKPAL,≤ 0

# Target: SpCyk3
# Assay: as above
# Procedure: as §1
row,Binder,SPOT peptide array binding signal intensity
1,NRPAIRIPSLKKPAL,5

# Target: SpHof1
# Assay: as above
# Procedure: as §1
row,Binder,SPOT peptide array binding signal intensity
1,NRPAIRIPSLKKPAL,66.5

# Target: SpHof1-2
# Assay: as above
# Procedure: as §1
row,Binder,SPOT peptide array binding signal intensity
1,NRPAIRIPSLKKPAL,1.5

# Target: SpHof1-3
# Assay: as above
# Procedure: as §1
row,Binder,SPOT peptide array binding signal intensity
1,NRPAIRIPSLKKPAL,850

# Target: SpHse1
# Assay: as above
# Procedure: as §1
row,Binder,SPOT peptide array binding signal intensity
1,NRPAIRIPSLKKPAL,664

# Target: SpLsb1
# Assay: as above
# Procedure: as §1
row,Binder,SPOT peptide array binding signal intensity
1,NRPAIRIPSLKKPAL,43.5

# Target: SpLsb4
# Assay: as above
# Procedure: as §1
row,Binder,SPOT peptide array binding signal intensity
1,NRPAIRIPSLKKPAL,27.5

# Target: SpMyo1
# Assay: as above
# Procedure: as §1
row,Binder,SPOT peptide array binding signal intensity
1,NRPAIRIPSLKKPAL,≤ 0

# Target: SpNbp2
# Assay: as above
# Procedure: as §1
row,Binder,SPOT peptide array binding signal intensity
1,NRPAIRIPSLKKPAL,104

# Target: SpPex13
# Assay: as above
# Procedure: as §1
row,Binder,SPOT peptide array binding signal intensity
1,NRPAIRIPSLKKPAL,3

# Target: SpRvs167
# Assay: as above
# Procedure: as §1
row,Binder,SPOT peptide array binding signal intensity
1,NRPAIRIPSLKKPAL,13.3

# Target: SpSla1-D1-D2
# Assay: as above
# Procedure: as §1
row,Binder,SPOT peptide array binding signal intensity
1,NRPAIRIPSLKKPAL,≤ 0

# Target: SpSla1-D3
# Assay: as above
# Procedure: as §1
row,Binder,SPOT peptide array binding signal intensity
1,NRPAIRIPSLKKPAL,≤ 0
